Compound activity deposited in PubChem BioAssay by National Center for Advancing Translational Sciences (NCATS).
PLK1 PBD block: inhibitors of human PLK1 polo-box domain binding. Plk1 PBD binding of FITC phosphopeptide, fluorescence polarization. Potency, µM, without a hit: max response, negative = inhibition, hits mostly inhibitors. actives 2.8% (n = 360,000). AID 720504; further: series mostly up to about 57 µM; nearly all actives have a fitted effect of over 65% in size
KAT2A inh: blocks human GCN5L2 histone acetyltransferase | Q92830 | AID 504327 | actives 0.21% (n = 390,000) | Potency, µM (highest dose often 58.9 µM), for inactives: top-dose activity change, negative = inhibition, usual class: inhibitors | GCN5L2 HAT assay, ThioGlo1 CoA-SH fluorescence
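ThioGlo1-coupled HAT assay: 20nM GCN5L2, 70uM acetyl-CoA, 75uM H3(1-25) peptide, pH 7.5. Fluorescence read at 340/540nm at start and after 20 min at room temperature.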
TDP1 cell CPT: DT40-hTDP1 cell growth loss with CPT. actives 12% (n = 420,000). Potency, µM (titrated, usually from 46.2 µM), inactives show at the top dose activity change, negative = growth inhibition, actives largely listed as inhibitors. chicken DT40 Tdp1-/-;hTDP1 cells + 20 nM CPT, ATP luminescence, 48 h; further: nearly all actives have a fitted effect of over 55% in size
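Cell growth measured by CellTiter-Glo luminescence after a minimum 48 h, 37 C compound exposure with 20 nM CPT in Tdp1-knockout DT40 cells stably expressing hTDP1, seeded 400/well; qHTS titration format.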
DT40 TDP1 no CPT: qHTS for Inhibitors of human tyrosyl-DNA phosphodiesterase 1 (TDP1): qHTS in cells in absence of CPT; DT40 Tdp1-/- hTDP1 cells, no CPT, ATP luminescence, 48 h; Potency, µM (series often up to 46.2 µM), without a hit: at the top dose activity change, negative = growth inhibition, actives largely listed as inhibitors; actives 15% (n = 420,000); further: nearly all actives have a fitted effect of over 55% in size
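Chicken DT40 Tdp1-/- cells stably complemented with human TDP1 were seeded at 400 cells/well with DMSO in place of 20 nM camptothecin. After compound pinning, cells grew at least 48 hr at 37 °C; viability read by CellTiter-Glo luminescence.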
TDP1 block: TDP1 (human) enzyme inhibition. recombinant TDP1, AlphaScreen DNA substrate cleavage. Potency, µM (highest dose often 130 µM), for inactives: top-dose activity change, negative = inhibition, hits mostly inhibitors. actives 0.28% (n = 350,000). AID 485290; further: nearly all actives have a fitted effect of over 40% in size
Target sequence (Q9NUW8 whole entry, looked up): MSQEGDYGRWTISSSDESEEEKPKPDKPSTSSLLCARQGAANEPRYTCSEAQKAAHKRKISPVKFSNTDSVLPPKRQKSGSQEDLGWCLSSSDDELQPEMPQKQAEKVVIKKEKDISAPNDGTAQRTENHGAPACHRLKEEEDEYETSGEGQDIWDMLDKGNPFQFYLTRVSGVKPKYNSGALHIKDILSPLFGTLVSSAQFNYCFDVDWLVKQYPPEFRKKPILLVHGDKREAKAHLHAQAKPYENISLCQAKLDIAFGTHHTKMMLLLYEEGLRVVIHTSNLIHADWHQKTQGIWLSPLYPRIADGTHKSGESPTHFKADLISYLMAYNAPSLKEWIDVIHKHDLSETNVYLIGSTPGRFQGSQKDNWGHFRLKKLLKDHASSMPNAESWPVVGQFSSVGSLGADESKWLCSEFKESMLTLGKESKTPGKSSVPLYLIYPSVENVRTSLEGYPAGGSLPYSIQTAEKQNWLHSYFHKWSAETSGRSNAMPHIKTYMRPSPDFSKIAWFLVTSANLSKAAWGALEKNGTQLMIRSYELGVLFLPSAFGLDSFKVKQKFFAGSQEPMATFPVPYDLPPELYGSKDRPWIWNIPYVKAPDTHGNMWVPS
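Compounds were preincubated with Tdp1 (1 nM final) for 15 min at room temperature before substrate (15 nM final) started a 5 min reaction; beads (10 ug/ml final) were then added for 10 min before AlphaScreen detection.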
VDR inh: vitamin D3 receptor (human) inhibition. actives 0.93% (n = 400,000). Potency, µM, for the others: max response, negative = inhibition, most hits filed as inhibitors. AID 504847. VDR-SRC2-3 peptide fluorescence polarization, 2 h
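The screen uses fluorescence polarization to detect compounds that interfere with recruitment of the SRC2-3 coactivator peptide to VDR; plates are read after 2 h at room temperature.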
* hit, by the source's call; u = inconclusive; x = not tested or not shown; [ ] = another dose, or the depositor's remark. Only some compounds are listed: those with a hit (about 18% of all), similar ones and a draw of the others. The call rests on the fitted dose curve; in most records, active means well fitted curve in the direction sought with a large enough effect; inconclusive means small, poorly fitted or top-dose-only effect, or another doubt; inactive means no such curve, though single readings can be large; an effect the other way counts as inactive or inconclusive. On the % scale 0 is the no-effect control and ±100 the full control effect; potency means the concentration at half of the fitted maximal effect.

SMILES | PLK1 PBD block | KAT2A inh | TDP1 cell CPT | DT40 TDP1 no CPT | TDP1 block | VDR inh
CCCN1CCC(=O)N([C@H](CSc2ccc(C)cc2)c2ccccc2)CC1 | -19% | -7% | 16µM* | 8.2µM* | 4% | -5%
Nc1nonc1-c1nc2ccccc2n1CC(=O)Nc1ccccc1C(=O)O | x | -1% | u | u | 1% | -11%
Cc1cccc(C)c1N=C1SC(CC(=O)Nc2c(C)cccc2C)C(=O)N1CCc1ccccn1 (configuration not stated) | -6% | -3% | u | 16µM* | 4% | -8%
Cc1ccc(Cl)cc1Nc1nn2c(=O)c3ccc(C(=O)N4CCCC(C)C4)cc3nc2s1 (configuration not stated) | x | -5% | u | u | 1% | 14%
CN(C)c1ccc2nc3ccc(=O)cc-3sc2c1 | u | x | 1.6µM* | 1.6µM* | x | x
CCCOc1ccc2ccccc2c1/C=N/n1c(C)nnc1-n1nc(C)cc1C | -2% | -9% | 3.3µM* | 3.3µM* | 1% | 4%
CCC(=O)N1CCC2(CC1)Oc1ccc(Cl)cc1C(=O)C21CC(c2ccccc2)=NO1 (configuration not stated) | -22% | 1% | u | 26µM* | 5% | -3%
O=C(Nc1nncs1)C1COc2ccccc2O1 (configuration not stated) | -14% | -3% | -19% | -3% | 2% | 1%
CC(NC(=O)c1ccc(Cn2c(=O)c3cccn3c3cccnc32)cc1)c1ccccc1 (configuration not stated) | x | -3% | -29% | u | -3% | 10%
CNC(=O)C1CN(C(=O)c2cccc(S(=O)(=O)N3c4ccccc4CC3C)c2)c2ccccc2O1 (configuration not stated) | -4% | 3% | u | 18µM* | 0% | -23%
CCN(CC)CC(C)(C)C(=O)/C=C/c1ccc(/C=C/C(=O)C(C)(C)CN(CC)CC)cc1 | u | x | 0.52µM* | 0.41µM* | x | u
Cc1cccc(NC(=O)C2CCCN(S(=O)(=O)c3cnc[nH]3)C2)c1C (configuration not stated) | x | -2% | -24% | 1% | 5% | -2%
O=C(CN1c2ccccc2Sc2ccccc21)N/N=C/c1ccc([N+](=O)[O-])cc1 | -11% | -20% | u | 21µM* | x | -2%
CN(C)c1ccc(NC(=O)CCSc2nc(-c3ccco3)cc(C(F)(F)F)n2)cc1 | x | 4% | u | 18µM* | 7% | -17%
Cc1ccc(C(=O)CC(C(=O)O)c2cn(CCC#N)c3ccccc23)cc1 (configuration not stated) | 27µM* | -2% | -25% | -7% | 4% | -23%
COc1ccc(Cc2nnc(N/N=C/c3ccc(O)cc3)[nH]c2=O)cc1OC | -24% | -3% | 1µM* | 0.65µM* | 11% | -8%
COc1cc2cnc(-c3ccccc3)c(-c3ccc(C(F)(F)F)cc3)c2cc1OC | -4% | -19% | u | u | -6% | 6%
COc1ccccc1N1CCN(C(=O)CSc2nc3ccccc3nc2Cc2ccccc2)CC1 | x | -15% | 23µM* | 23µM* | 0% | -5%
CCN(CC)S(=O)(=O)c1ccc2c(c1)nc(CCC(=O)Nc1ccccc1Cc1ccccc1)n2CC | 0% | -6% | 21µM* | 23µM* | 7% | 11%
Cc1ccc2nc(-c3cccs3)c(Nc3c(C)cccc3C)n2c1 | x | -7% | 23µM* | 26µM* | 10% | -3%
NC(=O)c1ccc[n+](CC(=O)c2cccc([N+](=O)[O-])c2)c1 | 2% | -3% | 7% | -4% | x | 1%
C[C@H]1CS(=O)(=O)CCN1/N=C\c1ccc([N+](=O)[O-])o1 | x | -1%[21.4 µM] | x | x | 13%[21 µM] | -2%
O=C(O/N=C\c1ccc(N2CCCCC2)c([N+](=O)[O-])c1)c1cccc(Cl)c1 | -1% | -8% | -9% | u | 7% | -9%
COc1ccccc1NC(C)C(=O)c1c(C)[nH]c2ccccc12 (configuration not stated) | x | x | -30% | u | x | x
O=C(CNc1ccc2ccccc2c1)N/N=C/c1ccccn1 | -3% | -4% | u | 18µM* | 10% | 3%
COc1cccc(-n2cnnc2SC(C)C(=O)NC2CCCC2)c1 (configuration not stated) | -7% | u | 0% | -13% | 0%[56.1 µM] | -19%
